One experiment concerns the target VGLL2. Description: pooled miR-30 sensor sort-seq; sequence = guide strand. As to conditions: shRNA.
As for TTAAACATAACTCAGTCTTTGG, the sensor-assay potency score (higher = more potent) is -0.689.

TTGACTTCTCTTTACTTCTCTA gave a sensor-assay potency score (higher = more potent) of -0.415.

TAATGTTCGTCTCTTCTTCCTC had a sensor-assay potency score (higher = more potent) of -0.332.

As to TATAATCACACTACCTAACAAA, the sensor-assay potency score (higher = more potent) was -1.39.

In turn, TAAGTGAAGAGGACGCAGCGGG registered a sensor-assay potency score (higher = more potent) of -0.197.

Sequence TTACTTCTCTACCACAGTCTTA yielded a sensor-assay potency score (higher = more potent) of -0.551.

Regarding TAAAATCTGACAGTAGTAGTGC, the sensor-assay potency score (higher = more potent) was 0.941.

In turn, TAACAAAATAATTCACATCAGC had a sensor-assay potency score (higher = more potent) of -0.803.

On to TTGTCTAACAACAGCTGCATTT, for which the sensor-assay potency score (higher = more potent) is -1.41.

Another experiment has as its target VIPR2. Described as above. Particulars: shRNA.
With TTTGAGACCTCAGAAGCTCTGC, the sensor-assay potency score (higher = more potent) is 0.397.

TTGACCAGCACTGAGATGGCTC: the sensor-assay potency score (higher = more potent) was -0.324.

The sequence TCTGGGAACGTCTCTGACCATC returned a sensor-assay potency score (higher = more potent) of -1.08.

TCTTGTACTGAGACTGGTCGTT gave a sensor-assay potency score (higher = more potent) of -0.0864.

TTCAGGTGGATGTAATTCCTGG registered a sensor-assay potency score (higher = more potent) of -0.512.

The sequence TTTGCTGTAAAAATTGCTGAAG came in with a sensor-assay potency score (higher = more potent) of -0.647.

As to TAGTGGACGCCGAACAGCGGGA, the sensor-assay potency score (higher = more potent) was -0.939.

TAAAACGTGATCTTGCTCTCAT yielded a sensor-assay potency score (higher = more potent) of 1.2.

The sequence TTGCTGAAGACTTTTGGGCAGG yielded a sensor-assay potency score (higher = more potent) of -1.06.

TTTCGCTTCAGCTCGCACTGCA: the sensor-assay potency score (higher = more potent) turned out to be 0.156.

For TTTTGCTTATGTTTCCTGCTTT, the sensor-assay potency score (higher = more potent) was determined as 0.362.

The sequence TTCACCAGAATATAAAACGTGA showed a sensor-assay potency score (higher = more potent) of -0.447.

Another experiment deals with VKORC1. Described as above. As to conditions: shRNA.
Turning to TCATAGAGCACGAAGAACAGGA, the sensor-assay potency score (higher = more potent) stood at 0.298.

In the case of TAGAGCGAGAGCACTAAGCCCG, the sensor-assay potency score (higher = more potent) was -0.598.

Take AACAATGCAGAAATCATAGAGC: the sensor-assay potency score (higher = more potent) is -0.667.

AGCACGAAGAACAGGATCCAGG showed a sensor-assay potency score (higher = more potent) of -2.45.

For TTGATAGCATAGGTGGTGATAC, the sensor-assay potency score (higher = more potent) was -0.976.

ATAGGTGGTGATACAAACAATG gave a sensor-assay potency score (higher = more potent) of -1.33.

TTGGACCTTCCGGAAACTGAGC had a sensor-assay potency score (higher = more potent) of -1.21.

Turning to TCACGTTGATAGCATAGGTGGT, the sensor-assay potency score (higher = more potent) was -0.749.

As for TTGATTGAGGATGCTGTCCTGT, the sensor-assay potency score (higher = more potent) came out at 0.167.

On to TAGGTGGTGATACAAACAATGC, for which the sensor-assay potency score (higher = more potent) was -1.84.

Take TAGAGCACGAAGAACAGGATCC: the sensor-assay potency score (higher = more potent) is -0.705.

As for ATAGCATAGGTGGTGATACAAA, the sensor-assay potency score (higher = more potent) was -1.7.

For another experiment, the target named is VN1R2. The experiment is described as above. Particulars: shRNA.
Consider TTGGGGTAGAGATTGTTCCTAC, for which the sensor-assay potency score (higher = more potent) was -0.232.

On to TTTTACTTTCATCTCTGCCCAC, for which the sensor-assay potency score (higher = more potent) was -0.563.

For TAGTGCAGCAGTGTTCACTAGC, the sensor-assay potency score (higher = more potent) is -0.0087.

TAAACGTAGGTGATGAAGGAAA showed a sensor-assay potency score (higher = more potent) of -0.975.

In turn, TTAGATAGGATAACCAAGGAGT yielded a sensor-assay potency score (higher = more potent) of -0.311.

TTTGGTGGGTTTCTCTCCGTGT: the sensor-assay potency score (higher = more potent) is -0.0937.

Sequence TAACATAATGCAAAGGTGCTCA gave a sensor-assay potency score (higher = more potent) of -0.437.
Further: reference of the scale not given here.
